Data from PubChem BioAssay (NCI).
The panel holds about 83,000 compounds, 20% with a hit somewhere; the sample as a whole holds those more often.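 Each cell line was grown in a 96-well plate and treated with one concentration of compound for 48 hours. Values below 10 were considered active.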 A number with no mark means an inactive call. The source made the active and inactive calls.

Columns and labels:
Assay in all cases: NCI-60 one-dose screen, 48 h (100 = growth as untreated, 0 = no growth, -100 = all killed)
Conditions in all cases: 10 µM unless noted
DU-145 prostate = test system: DU-145 prostate
MALME-3M melanoma = test system: MALME-3M melanoma
MDA-MB-231 breast = test system: MDA-MB-231 breast
RXF 393 renal = test system: RXF 393 renal
SF-268 CNS = test system: SF-268 CNS
SF-295 CNS = test system: SF-295 CNS
SF-539 CNS = test system: SF-539 CNS
UACC-257 melanoma = test system: UACC-257 melanoma
M14 melanoma = test system: M14 melanoma
K-562 leukemia = test system: K-562 leukemia

Compound | growth (DU-145 prostate) | growth (MALME-3M melanoma) | growth (MDA-MB-231 breast) | growth (RXF 393 renal) | growth (SF-268 CNS) | growth (SF-295 CNS) | growth (SF-539 CNS) | growth (UACC-257 melanoma) | growth (M14 melanoma) | growth (K-562 leukemia)
C/C(=N\Nc1ccc(S(N)(=O)=O)cc1)c1ccc(N=Nc2c(Nc3ccccc3)[nH][nH]c2=O)cc1 | 13.8% | -65.9% (active) | -31.3% (active) | -24.1% (active) | 9.33% (active) | 5.12% (active) | -77.4% (active) | 5.63% (active) | -62.5% (active) | –
O=C(NNc1nc2cc(C(F)(F)F)ccc2n2cccc12)c1cnccn1 | -57.5% (active) | -57.2% (active) | -66.8% (active) | -74% (active) | -53.4% (active) | -92.1% (active) | -83% (active) | -83.9% (active) | -81.9% (active) | –
COc1ccc(C(=O)/C=C/c2ccccc2Cl)cc1S(N)(=O)=O | 117% | 93.9% | 91.9% | 124% | 92.1% | 89.2% | 97.5% | 120% | 109% | –
COc1cc(-c2cc(-c3cccc(OCC(=O)O)c3)[nH]c(=O)c2C#N)cc(OC)c1OC | 111% | 95.9% | – | 100% | 110% | 97.6% | 93% | 105% | 97.6% | 89.8%
N#Cc1c(-c2ccc(Cl)cc2)nc2n[nH]c(-c3ccc(Cl)cc3)c2c1-c1ccc(C(F)(F)F)cc1 | 19.8% | -25.8% (active) | – | -14.7% (active) | 6.49% (active) | -54% (active) | -79.3% (active) | 7.34% (active) | -53.3% (active) | -21.3% (active)
COc1cccc(-c2c(C#N)c(-c3ccc(Cl)cc3)nc3n[nH]c(-c4ccc(Cl)cc4)c23)c1 | 58.5% | 59.7% | – | 39.3% | 65.9% | 64.5% | 38.1% | 54.4% | 36.8% | 5.73% (active)
CCOC(=O)C1=C(N)N(c2ccccc2)C2=C(C(=O)CC(C)(C)C2)C1c1cccc(Cl)c1Cl (configuration not stated) | 81% | 77.6% | – | 53.4% | 66% | 53.5% | 32.6% | 85.4% | 81% | 59.5%
Cc1c(C(=O)NNC(=O)c2ccc(Cl)cc2)nnn1-c1ccc(Br)cc1 | 109% | 93.8% | – | 93.1% | 108% | 90.9% | 94.2% | 97.7% | 98.8% | 91.3%
O=C(O)c1ccc(-c2ccc(/C=N/NC(=O)c3[nH]c4ccc(Br)cc4c3-c3ccccc3)o2)cc1 | 38.8% | 34.6% | – | -1.82% (active) | 10.5% | 6.58% (active) | -36.9% (active) | 45.5% | 0.786% (active) | 7.51% (active)
NS(=O)(=O)c1ccc(-n2cc(-c3cccc(NC(=O)c4cc(C(F)(F)F)cc(C(F)(F)F)c4)c3)nn2)cc1 | 69.7% | 63.7% | – | – | 45.3% | 31.4% | 35.1% | 91.1% | 65% | 52.7%
C=C1CC[C@@H]2[C@]3(C)COC(c4cn(-c5ccccc5)nc4-c4cccc([N+](=O)[O-])c4)O[C@@H]3CC[C@@]2(C)[C@@H]1C/C=C1/C(=O)OC[C@H]1O (some centres not stated) | 44.3% | -67.6% (active) | – | -84.2% (active) | 46% | -46.5% (active) | -96.4% (active) | -68% (active) | -51.2% (active) | -12.7% (active)
CC(C)CCNC(=O)N/C(N)=N/c1nc2ccccc2s1 | 66.4% | 77.1% | – | 74.7% | 72% | 45.3% | 56.8% | 35.5% | 79.6% | 28.7%
COc1ccc(C(=O)/C=C/c2cc3c(cc2Br)OCO3)cc1S(N)(=O)=O | -0.788% (active) | 23.8% | 23.7% | -58.2% (active) | 18.1% | -22.8% (active) | -89.2% (active) | 63.6% | -71.2% (active) | –
COc1ccc(C(=O)/C=C/c2cccc(Br)c2)cc1S(N)(=O)=O | -37% (active) | -33.5% (active) | -65.5% (active) | -80.3% (active) | -39.4% (active) | -81.2% (active) | -95.7% (active) | -80% (active) | -93% (active) | –
COc1ccc(C(=O)/C=C/c2c(F)cccc2Cl)cc1S(N)(=O)=O | -0.489% (active) | 12.7% | 17.2% | -44.4% (active) | 24.4% | 12.7% | -62.9% (active) | 12.7% | -59.4% (active) | –
COc1ccc(-c2nnc3ccc(N/N=C/c4ccc(O)cc4)nn23)cc1 | 51.9% | 64.2% | 60.6% | 42.7% | 35.8% | 43.6% | 36.4% | 82.3% | 56.4% | –
COc1ccc(C(=O)/C=C/c2cccc3ccccc23)cc1S(N)(=O)=O | 13.2% | 30.1% | 21.8% | -59.4% (active) | 14.4% | -61.7% (active) | -83.4% (active) | -42.6% (active) | -74% (active) | –
Cc1ccc(-c2nnc3ccc(N/N=C/c4ccccc4)nn23)cc1 | 75.9% | 95.6% | 80.1% | 94.3% | 57.8% | 52.3% | 80.8% | 103% | 67.3% | –
Nc1n[nH]c2cccc(C#Cc3cccc(NC(=O)c4cccc(Cl)c4)c3)c12 | 55.8% | 46.4% | 9.79% (active) | -14.7% (active) | 41.1% | 15.3% | 8.74% (active) | 48.5% | 15.9% | –
CCN1CCN(Cc2ccc(C(=O)Nc3cccc(C#Cc4cccc5[nH]nc(N)c45)c3)cc2C(F)(F)F)CC1 | -41.8% (active) | -76.2% (active) | -90.8% (active) | -87.6% (active) | -61.6% (active) | -87.1% (active) | -97.4% (active) | -89.3% (active) | -95.2% (active) | –
Cc1cc(N=C2NC(=O)CS2)n[nH]1 | 119% | 94.8% | 104% | 128% | 95.8% | 101% | 97.6% | 118% | 96.5% | –
CC(=O)NNc1ccc2nnc(-c3ccccc3)n2n1 | 103% | 98.5% | 106% | 101% | 95% | 104% | 103% | 109% | 98.8% | –
O=C1N/C(=N\c2nccs2)S/C1=C\C=C/c1ccccc1 | 49.1% | 42.6% | 51.6% | 88.6% | 39.2% | 21.9% | 13% | 8.23% (active) | -21% (active) | –
O=C(NNc1nc2cc(F)ccc2n2c(CN3CCCCC3)ccc12)c1cnccn1 | -43.7% (active) | 22.6% | -31.1% (active) | -83.3% (active) | -20.9% (active) | -92% (active) | -66% (active) | -81.1% (active) | -86.5% (active) | –
CN1CCN(c2ccc(C(=O)/C=C/c3cc(C(F)(F)F)cc(C(F)(F)F)c3)cc2)CC1 | -73.9% (active) | -86.5% (active) | -89.9% (active) | -86.7% (active) | -51% (active) | -86.4% (active) | -97% (active) | -88.9% (active) | -97.4% (active) | –
CN1CCN(c2ccc(C(=O)/C=C/c3ccc(Br)cc3)cc2)CC1 | 32.9% | 74.4% | 16.7% | 31.5% | 62.2% | 35.2% | -34.9% (active) | 25.4% | -36.3% (active) | –
COc1ccc(C(=O)/C=C/c2cccc(Cl)c2Cl)cc1S(N)(=O)=O | -76.3% (active) | 23.1% | 1.88% (active) | -71% (active) | 18% | -38.1% (active) | -75.5% (active) | 34.8% | -76.9% (active) | –
